Laboratory results published in PubChem BioAssay (NCI).
This is part of a sample that, as a whole, favours compounds with a hit. Of some 83,000 tested, about 20% had one in any assay.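 The test compound was applied at a single concentration to cells in 96-well plates for 48 hours, and percent growth was recorded.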 Values without a mark were called inactive. The source made the active and inactive calls. Rule for the calls: active = growth percent below 10; inactive = the rest.

The molecules below were run on HCT-116 colon (assay: NCI-60 one-dose screen, 48 h (100 = growth as untreated, 0 = no growth, -100 = all killed)). Conditions: 10 µM unless noted.

Row | SMILES | growth
1 | O=C(CCCCCCCCC(=O)Nc1cccc(C2=NCCN2)c1)Nc1cccc(C2=NCCN2)c1 | 98.3%
2 | C[C@]12CC[C@@H]3c4ccc(O)cc4CC[C@H]3[C@@H]1C[C@H](O)C2 | 49.1%
3 | CCCCCCCCCCCCCC1=NCC[N+]1(CCO)Cc1ccccc1 (centres undefined) | -90.8% (active)
4 | O=C1[C@@H](OS(=O)(=O)CC(F)(F)F)[C@H](c2ccc(F)cn2)N1c1cc2c3ccccc3ccc2c2ccccc12 | 79.3%
5 | Cc1cc(O)cc(O)c1N=NC1=NCCS1 | 93.3%
6 | CCN(CC)CC#CCOC(=O)[C@]1(C)CCC[C@]2(C)[C@H]3C[C@H]4C(C(C)C)=C[C@]3(CC[C@H]21)[C@@H]1C(=O)CCC(=O)[C@@H]14 | 35.8%
7 | CC(=O)OCC1OC(OC2C(COC(C)=O)OC(OCCC[S-])C(OC(C)=O)C2OC(C)=O)C(OC(C)=O)C(OC(C)=O)C1OC(C)=O.[Au+].c1ccc(CN2[CH-]N(Cc3ccccc3)C(c3ccccc3)=C2c2ccccc2)cc1 (centres undefined) | 9.17% (active)
8 | COc1cc(-c2cn(-c3ccc(Cl)c(Cl)c3)c(=O)[nH]2)cc(OC)c1OC | 78.7%
9 | NC(=O)c1ccc2nc3c(n2c1)C(=O)C(=O)c1ccccc1-3 | -79.4% (active)
10 | Nc1c(C(=O)Nc2ccccn2)sc2nc3c(cc12)CCCCCC3 | 7.24% (active)
11 | COc1cccc(NC(=O)Nc2ccc(Oc3ncnc4[nH]c(C)c(C)c34)cc2)c1 | 81.6%
12 | CC(=O)Oc1c2c(nc3c1c1ccccc1n3Cc1ccccc1)-c1ccccc1C2 | 73.5%
13 | CCOC(=O)C(=Cc1c(-c2ccccc2)[nH]c2ccccc12)C(=O)OCC | 41%
14 | CCOC(=O)c1c(C)nc2c(c1N)/C(=C/c1cccs1)C(=O)N2c1ccc(OC)cc1 | 20.9%
15 | Cc1ccccc1NC(=O)c1sc2nc(C)c(C(C)O)cc2c1N (centres undefined) | 22%
16 | C#CCN1C(=O)c2ccccc2N(CC#C)C12CCN(Cc1cn(CC(=O)Nc3ccccc3C(N)=O)nn1)CC2 | 74.4%
17 | O=c1nc(-c2ccccc2)c2cc(-c3ccc(N4CCCC4)nc3)ccc2[nH]1 | 45.7%
18 | CC(=O)ON1CCCC(P(=O)(OCOC(=O)C(C)(C)C)OCOC(=O)C(C)(C)C)C1=O (centres undefined) | 0.623% (active)
19 | O=S(=O)(O)c1ccc(N=NSc2ccc3ccccc3c2)cc1 | 85.8%

Row | SMILES | growth
20 | Cc1cccc(C)c1NCc1nnc(-c2ccco2)o1 | 84.1%
21 | CC1(C)Cc2c(Br)c(Br)c(Br)c(OCC(O)CN3CCOCC3)c2O1 (centres undefined) | 77.9%
22 | S=c1ssnc1-c1cc2ccccc2o1 | 59.5%
23 | CCCCCCCc1n(Cc2ccc3ccccc3c2)c2ccccc2[n+]1Cc1ccc2ccccc2c1 | -84.6% (active)
24 | Oc1c(CCl)cc(Cl)cc1Cc1cc(Cl)cc(Cc2cc(Cl)cc(CCl)c2O)c1O | 3.12% (active)
25 | Cc1cnc(SCc2ccc(Cl)cc2Cl)nc1Nc1ccc(Cl)c(Cl)c1 | 77.3%
26 | O=C(C[n+]1cccc2cc(Cl)ccc21)c1ccc2c(c1)CCCC2 | 7.99% (active)
27 | COc1ccc(/C=C(/C(=O)N2CCN(Cc3ccccc3)CC2)c2cc(OC)c(OC)c(OC)c2)cc1O | 32%
28 | NC(=O)CN1C(=O)c2ccccc2C1=O | 102%
29 | O=C(Nc1nc2ccc(C(F)(F)F)cc2s1)c1cc(Cl)ccc1O | 4.81% (active)
30 | C[C@@H]1C(=O)[C@@H]2C[C@@H](O)[C@@H](O)C[C@]2(C)[C@H]2CC[C@@]3(C)C(=C12)CC[C@@H]3[C@@](C)(O)[C@H](O)CCC(C)(C)O | 103%
31 | O=c1[nH]c(-c2cccc(F)c2)cc2cc(F)ccc12 | 25.4%
32 | COCCOC(=O)COc1ccc(OC)cc1 | 106%
33 | C=C(C)[C@@H]1CC[C@]2(C(=O)N3CCN(C)CC3)CC[C@]3(C)[C@H](CC[C@@H]4[C@@]5(C)C/C(=C/c6ccco6)C(=O)C(C)(C)[C@@H]5CC[C@]43C)[C@@H]12 | 46.9%
34 | N#CCNc1ccc(C(=O)O)cc1 | 103%
35 | OCCNc1nc(NCCO)nc(Nc2ccc(C3=NN(c4cc(Cl)cc(Cl)c4)C(c4ccc(Cl)cc4)C3)cc2)n1 (centres undefined) | 4.84% (active)
36 | C=C1C(=O)O[C@H]2[C@H]1CC/C(COC(=O)NCc1nc3ccccc3[nH]1)=C\CC[C@@]1(C)O[C@@H]21 | 47.5%
37 | Cc1cccc(C)c1NCc1nnc(-c2ccc(O)cc2)o1 | 102%

The molecules below were run on HCC-2998 colon in the same assay as above. Conditions: 10 µM unless noted.

Row | SMILES | growth
38 | O=C(CCCCCCCCC(=O)Nc1cccc(C2=NCCN2)c1)Nc1cccc(C2=NCCN2)c1 | 95.7%
39 | C[C@]12CC[C@@H]3c4ccc(O)cc4CC[C@H]3[C@@H]1C[C@H](O)C2 | 87.6%
40 | CCCCCCCCCCCCCC1=NCC[N+]1(CCO)Cc1ccccc1 (centres undefined) | -75.3% (active)
41 | O=C1[C@@H](OS(=O)(=O)CC(F)(F)F)[C@H](c2ccc(F)cn2)N1c1cc2c3ccccc3ccc2c2ccccc12 | 105%
42 | Cc1cc(O)cc(O)c1N=NC1=NCCS1 | 95.7%
43 | CCN(CC)CC#CCOC(=O)[C@]1(C)CCC[C@]2(C)[C@H]3C[C@H]4C(C(C)C)=C[C@]3(CC[C@H]21)[C@@H]1C(=O)CCC(=O)[C@@H]14 | 75%
44 | CC(=O)OCC1OC(OC2C(COC(C)=O)OC(OCCC[S-])C(OC(C)=O)C2OC(C)=O)C(OC(C)=O)C(OC(C)=O)C1OC(C)=O.[Au+].c1ccc(CN2[CH-]N(Cc3ccccc3)C(c3ccccc3)=C2c2ccccc2)cc1 (centres undefined) | 45.2%
45 | COc1cc(-c2cn(-c3ccc(Cl)c(Cl)c3)c(=O)[nH]2)cc(OC)c1OC | 99.9%
46 | NC(=O)c1ccc2nc3c(n2c1)C(=O)C(=O)c1ccccc1-3 | -84.5% (active)
47 | Nc1c(C(=O)Nc2ccccn2)sc2nc3c(cc12)CCCCCC3 | 48.9%
48 | COc1cccc(NC(=O)Nc2ccc(Oc3ncnc4[nH]c(C)c(C)c34)cc2)c1 | 103%
49 | CC(=O)Oc1c2c(nc3c1c1ccccc1n3Cc1ccccc1)-c1ccccc1C2 | 87.9%
50 | CCOC(=O)C(=Cc1c(-c2ccccc2)[nH]c2ccccc12)C(=O)OCC | 80.7%
51 | CCOC(=O)c1c(C)nc2c(c1N)/C(=C/c1cccs1)C(=O)N2c1ccc(OC)cc1 | 80.7%
52 | Cc1ccccc1NC(=O)c1sc2nc(C)c(C(C)O)cc2c1N (centres undefined) | 67.9%
53 | C#CCN1C(=O)c2ccccc2N(CC#C)C12CCN(Cc1cn(CC(=O)Nc3ccccc3C(N)=O)nn1)CC2 | 100%
54 | O=c1nc(-c2ccccc2)c2cc(-c3ccc(N4CCCC4)nc3)ccc2[nH]1 | 80.5%
55 | CC(=O)ON1CCCC(P(=O)(OCOC(=O)C(C)(C)C)OCOC(=O)C(C)(C)C)C1=O (centres undefined) | -36.8% (active)
56 | O=S(=O)(O)c1ccc(N=NSc2ccc3ccccc3c2)cc1 | 97.2%

Row | SMILES | growth
57 | Cc1cccc(C)c1NCc1nnc(-c2ccco2)o1 | 103%
58 | CC1(C)Cc2c(Br)c(Br)c(Br)c(OCC(O)CN3CCOCC3)c2O1 (centres undefined) | 95.9%
59 | S=c1ssnc1-c1cc2ccccc2o1 | 98.3%
60 | CCCCCCCc1n(Cc2ccc3ccccc3c2)c2ccccc2[n+]1Cc1ccc2ccccc2c1 | -61.2% (active)
61 | Oc1c(CCl)cc(Cl)cc1Cc1cc(Cl)cc(Cc2cc(Cl)cc(CCl)c2O)c1O | 19.5%
62 | Cc1cnc(SCc2ccc(Cl)cc2Cl)nc1Nc1ccc(Cl)c(Cl)c1 | 103%
63 | O=C(C[n+]1cccc2cc(Cl)ccc21)c1ccc2c(c1)CCCC2 | 27.7%
64 | COc1ccc(/C=C(/C(=O)N2CCN(Cc3ccccc3)CC2)c2cc(OC)c(OC)c(OC)c2)cc1O | 95.8%
65 | NC(=O)CN1C(=O)c2ccccc2C1=O | 103%
66 | O=C(Nc1nc2ccc(C(F)(F)F)cc2s1)c1cc(Cl)ccc1O | 10.9%
67 | C[C@@H]1C(=O)[C@@H]2C[C@@H](O)[C@@H](O)C[C@]2(C)[C@H]2CC[C@@]3(C)C(=C12)CC[C@@H]3[C@@](C)(O)[C@H](O)CCC(C)(C)O | 97.3%
68 | O=c1[nH]c(-c2cccc(F)c2)cc2cc(F)ccc12 | 44.6%
69 | COCCOC(=O)COc1ccc(OC)cc1 | 111%
70 | C=C(C)[C@@H]1CC[C@]2(C(=O)N3CCN(C)CC3)CC[C@]3(C)[C@H](CC[C@@H]4[C@@]5(C)C/C(=C/c6ccco6)C(=O)C(C)(C)[C@@H]5CC[C@]43C)[C@@H]12 | 92.3%
71 | N#CCNc1ccc(C(=O)O)cc1 | 104%
72 | OCCNc1nc(NCCO)nc(Nc2ccc(C3=NN(c4cc(Cl)cc(Cl)c4)C(c4ccc(Cl)cc4)C3)cc2)n1 (centres undefined) | 27.1%
73 | C=C1C(=O)O[C@H]2[C@H]1CC/C(COC(=O)NCc1nc3ccccc3[nH]1)=C\CC[C@@]1(C)O[C@@H]21 | 104%
74 | Cc1cccc(C)c1NCc1nnc(-c2ccc(O)cc2)o1 | 100%
